# Pol beta inh: qHTS Assay for Inhibitors of DNA Polymerase Beta; Potency, µM (top dose mostly 114 µM), without a hit: at the highest dose activity change, negative = inhibition, actives largely listed as inhibitors; Pol beta primer extension/strand displacement, fluorescence kinetic; P06746; actives 1.3% (n = 340,000); note: potency is the fitted concentration of half-maximal effect; % is set by controls: 0 for no effect and ±100 for the full control effect
#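 Enzyme-only controls used 10 nM Pol beta; buffer lacking enzyme served as negative control. Compound preincubated 15 min, then 50 nM substrate added; 0 and 10 min reads at room temperature.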
# POLH inh: qHTS for Inhibitors of Polymerase Eta. DNA polymerase eta (Homo sapiens), Q9Y253. recombinant Pol eta, fluorescent DNA replication assay. Potency, µM (doses to about 114 µM), without a hit: at the top dose activity change, negative = inhibition, usual class: inhibitors. actives 1.2% (n = 390,000). AID 588591, 2011; note: potency is the fitted concentration of half-maximal effect; % is set by controls: 0 for no effect and ±100 for the full control effect
#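 Pol eta (10 nM) was preincubated with compounds for 15 min at room temperature, after which fluorescent replication substrate (50 nM final) was added to start the reaction. Fluorescence was read kinetically at 0 and 10 min.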
# PI5P4Ka inh: qHTS for Inhibitors of phosphatidylinositol 5-phosphate 4-kinase (PI5P4K); Phosphatidylinositol 5-phosphate 4-kinase type-2 alpha (Homo sapiens), P48426; PI5P4Kalpha enzyme, ADP-Glo luminescence, 60 min; stronger effect = lower value; max response, %; actives 1.2% (n = 330,000); AID 652105, 2013; active = max response of -50% or lower; inconclusive = between -30% and -50%; inactive = -30% or higher; note: value at the top dose of about 77 µM; % is set by controls: 0 for no effect and ±100 for the full control effect
# Target sequence (P48426 whole entry, looked up): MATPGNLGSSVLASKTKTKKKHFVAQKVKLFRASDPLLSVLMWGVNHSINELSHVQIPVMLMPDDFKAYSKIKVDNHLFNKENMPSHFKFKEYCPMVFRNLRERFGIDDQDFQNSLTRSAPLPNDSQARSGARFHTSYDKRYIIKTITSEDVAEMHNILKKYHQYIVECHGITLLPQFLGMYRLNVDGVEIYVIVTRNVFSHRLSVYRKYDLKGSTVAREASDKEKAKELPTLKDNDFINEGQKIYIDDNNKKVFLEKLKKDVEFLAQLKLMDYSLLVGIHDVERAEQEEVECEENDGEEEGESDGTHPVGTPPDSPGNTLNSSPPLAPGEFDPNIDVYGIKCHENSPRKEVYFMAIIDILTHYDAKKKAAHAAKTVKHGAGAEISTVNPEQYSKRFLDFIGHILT
#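 Single end-point luminescence (ADP-Glo) quantified ADP from PI5P4Kalpha turnover; ATP 5 microM final, 1 h at RT, 0.1% CHAPS and 0.28 mM EGTA in HEPES pH 7.4.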
# Pol kappa inh: qHTS for Inhibitors of Polymerase Kappa. purified Pol kappa, fluorescent DNA synthesis assay, 10 min. actives 0.53% (n = 400,000). DNA polymerase kappa (Homo sapiens), Q9UBT6. AID 588579, 2011. Potency, µM (series often up to 107 µM), for inactives: at the highest dose activity, negative = inhibition, hits mostly inhibitors; note: potency is the fitted concentration of half-maximal effect; % is set by controls: 0 for no effect and ±100 for the full control effect
#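 Fluorescent qHTS in 1536-well format: enzyme (10 nM) and compound sat 15 min at room temperature before 50 nM substrate (final) was added. Signal taken at 0 and 10 min; no-enzyme buffer wells were negative controls.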
# POLI inh: qHTS for Inhibitors of Polymerase Iota | DNA polymerase iota (Homo sapiens), Q9UNA4 | Pol iota fluorescent replication assay, 10 min | Potency, µM (series often up to 115 µM), without a hit: at the highest dose activity, negative = inhibition, actives largely listed as inhibitors | actives 1% (n = 390,000); note: potency is the fitted concentration of half-maximal effect
#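 Fluorescent replication assay read twice, at 0 min and 10 min after adding 50 nM (final) substrate. Enzyme (10 nM) and compounds were first incubated 15 min at room temperature; enzyme-free buffer wells were negative controls.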
# FEN1 inh: qHTS Assay for the Inhibitors of Human Flap endonuclease 1 (FEN1). P39748. Recombinant FEN1 flap cleavage, fluorescence, 15 min. Potency, µM (top dose mostly 114 µM), inactives show top-dose activity change, negative = inhibition, usual class: inhibitors. actives 0.35% (n = 390,000). AID 588795, 2011; note: potency is the fitted concentration of half-maximal effect; % is set by controls: 0 for no effect and ±100 for the full control effect; nearly all actives have a fitted effect of over 65% in size
#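 Read-out was taken twice, immediately and after 15 min, following addition of 50 nM substrate to 10 nM FEN1 that had sat with test compound for 15 min at room temperature. Curves came from a four-parameter Hill model.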
# Numbers without * were called inactive; ? = inconclusive; . = not tested or not shown; [ ] = another dose, or the depositor's remark. Most compounds without a hit are left out; they make up all but 2.8% or so of the library. Unless noted, calls come from the whole dose curve; as a rule, active = well fitted curve in the direction sought with a large enough effect; inconclusive = small, poorly fitted or top-dose-only effect, or another doubt; inactive = no such curve, though single readings can be large; an effect the other way counts as inactive or inconclusive.
SMILES,Pol beta inh,POLH inh,PI5P4Ka inh,Pol kappa inh,POLI inh,FEN1 inh
Cc1ccc2oc(=O)c(/C=C(\O)c3ccco3)nc2c1,29%,-23%,2,-9%,46%,9%
CN(CC(=O)Nc1ccc(F)cc1)C(=O)CN1C(=O)NC(CCc2ccccc2)C1=O (centres undefined),.,-6%,3,.,.,.
CCOc1c(O)ccc(/C=C2\SC(=S)NC2=O)c1[N+](=O)[O-],20µM*,25µM*,-101*,?,13µM*,-27%
CN1c2ccccc2C(C)(C)C12C=Nc1c(cc(N3CCOCC3)c3ccccc13)O2 (centres undefined),3%,1%,5,-20%,3.5µM*,-13%
COc1ccc(C(=O)NCc2nnnn2-c2ccc(C)c(C)c2)cc1,-23%,-19%,.,-12%[60.1 µM],-6%,-1%
COC(=O)c1ccc(CSc2nnc(NC(=O)C3CC(=O)N(c4ccc5c(c4)OCCO5)C3)s2)cc1 (centres undefined),28µM*,?,?,-28%,?,2%
CN[C@H](C)C(=O)NC[C@H]1O[C@@H](n2cnc3c(N)ncnc32)[C@H](O)[C@@H]1O,.,-3%,-1,-8%,?,-11%
CCOC(=O)c1c(C)[nH]c(C)c1C(=O)COC(=O)c1nc2nccc(C)n2n1,-1%,-19%,18,-8%,133%,5%
CCCCOC(=O)c1ccc(NC(=O)c2cc3c(=O)n4cccc(C)c4nc3n2C)cc1,-18%,-13%,.,-4%,17%,24%
O=C(CBr)c1ccc(Oc2ccc(C(=O)C[n+]3cccc(Br)c3)cc2)cc1,.,.,.,0%,79µM*,-21%
CCCCC[C@H](O)/C=C/[C@H]1C=CC(=O)[C@@H]1C/C=C\CCCC(=O)O,3.2µM*,.,.,2%[19.4 µM],.,.
Cn1c(=O)[nH]c(=O)c2c1nc(SCC(=O)O)n2CCc1ccccc1,8%,-11%,-57*,1%,7%,-12%
CCN1C(=O)[C@H]2[C@@H](c3ccc(-c4ccc(Cl)c(Cl)c4)cc3)N[C@@](C)(C(=O)OC)[C@H]2C1=O,.,-16%,0,-5%,-28%,-28%
Cc1ccccc1NC(=O)CC1NCCNC1=O (centres undefined),4%,-17%,.,-15%,-5%,-9%
CCSS(=O)(=O)c1cccc2cccnc12,1%,0%,-84*,-6%,-2%,-32%
COc1ccc2[nH]c3c(NCCC4=CCCCC4)ncnc3c2c1,?,?,-61*,-3%,-2%,?
COC(=O)c1cc(S(=O)(=O)N(C)C2CCCCC2)c[nH]1,24%,-7%,2,-3%,6%,-10%

# From PubChem BioAssay
